This is part of a sample that, as a whole, favours compounds with a hit. Of some 79,000 tested, about 15% had one in any assay. Rule as the data show it: active = growth inhibition above about 70%; inactive = the rest.
How the values were obtained:
[1] = NCI Yeast Anticancer Drug Screen. Data for the rad50 strain (AID 155);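 also: 0% = growth of vehicle-only cultures of the same strain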; conditions: S. cerevisiae rad50 strain growth inhibition; at 50.0 µM; hits give high values
Procedure, shortened: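 Readout: growth inhibition relative to vehicle-treated cultures. Compound exposure was carried out in a genetically defined yeast strain deficient in DNA damage repair.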

[2] = NCI Yeast Anticancer Drug Screen. Data for the mec2-1 strain (AID 157); conditions: S. cerevisiae mec2-1 strain, at 50.0 µM, hits give high values
Procedure, shortened: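 mec2-1 yeast strain, carrying an alteration in DNA damage repair or cell cycle control, was exposed to compounds; growth inhibition was measured relative to vehicle-treated controls.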

[3] = NCI Yeast Anticancer Drug Screen. Data for the sgs1 mgt1 strain (AID 161);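 also: 0% = growth of cultures given vehicle only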; conditions: S. cerevisiae sgs1 mgt1 strain, at 50.0 µM, hits give high values
Procedure, shortened: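 Growth of a repair-deficient yeast mutant was monitored after compound treatment and expressed as inhibition relative to vehicle-treated cultures.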

[4] = NCI Yeast Anticancer Drug Screen. Data for the cln2 rad14 strain (AID 165);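 also: 0% = growth equal to vehicle treated cultures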; conditions: S. cerevisiae cln2 rad14 strain, at 50.0 µM, hits give high values
Procedure, shortened: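 Yeast carrying cln2 and rad14 alterations (cell cycle control and DNA damage repair) were exposed to compounds. Growth inhibition was measured against vehicle-treated controls.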

[5] = NCI Yeast Anticancer Drug Screen. Data for the bub3 strain (AID 167); conditions: S. cerevisiae bub3 mutant strain, at 50.0 µM, hits give high values
Procedure, shortened: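 Readout: yeast growth inhibition, expressed relative to vehicle-only wells. The test organism is a mutant strain from a panel with lesions in DNA repair or checkpoint genes.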

[6] = NCI Yeast Anticancer Drug Screen. Data for the mlh1 rad18 strain (AID 175); conditions: S. cerevisiae mlh1 rad18 strain growth inhibition; at 50.0 µM; hits give high values
Procedure, shortened: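 Growth inhibition of the yeast strain was measured after compound exposure and expressed relative to vehicle-treated controls. The strain carries defined defects in DNA damage repair.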

Measured: growth inhibition

O=c1[nH]c(=O)n(C2OC(CO)C(O)C2O)cc1Oc1ccccc1 (stereo not given)
inactive: [1] 7.8% | [2] 2.9% | [3] 4.2% | [4] 12.4% | [5] -0.4% | [6] -13.8%

O=S(=O)(c1ccccc1)c1ccccc1Br
inactive: [1] 8% | [2] 14.8% | [3] -3.3% | [4] -18.4% | [5] -10.2% | [6] 35%

COc1cc(N(CCC#N)CCC#N)ccc1/C(N=Nc1ccccc1)=N/NC(=O)c1cc(Br)ccc1O
inactive: [1] 31.4% | [2] 37.1% | [3] 44.2% | [4] 3.3% | [5] 35.9% | [6] 21.4%

O=C(Cc1ccccc1)NC(CSSCC(NC(=O)Cc1ccccc1)C(=O)O)C(=O)O (stereo not given)
inactive: [1] 26.3% | [2] 10.8% | [3] 36.6% | [4] -37.1% | [5] 3.2% | [6] 11.1%

N=C(N)SC1CC2CC1C1C=CCC21 (stereo not given)
inactive: [1] 6.65% | [2] -6.6% | [3] 16.4% | [4] -19.1% | [5] 9.05% | [6] 16.2%

O=C(NCCN1CCCCC1)c1ccc(I)cc1
inactive: [1] 9.2% | [2] 0.95% | [3] 24.8% | [4] 10.2% | [5] 22.4% | [6] 8.6%

C#CCN(CC#C)C(=O)Nc1ccc(Cl)cc1
inactive: [1] -33.5% | [2] -21.4% | [3] -11.2% | [4] -47% | [5] -16.2% | [6] 3.45%

COc1ccccc1N=Nc1c(O)n(-c2ccccc2C)c(=S)n(-c2ccccc2OC)c1=O
inactive: [1] 38.4% | [2] -9.7% | [3] 19.1% | [4] -12.8% | [5] -3.95% | [6] 3.2%

C/C(=N\NC(N)=O)c1cc2cc([N+](=O)[O-])ccc2oc1=O
inactive: [1] -2.2% | [2] 23.6% | [3] 16.1% | [4] -7.85% | [5] -12.6% | [6] 8.5%

Cc1ccccc1-n1c(C)nc(-c2ccccc2)cc1=O
inactive: [1] -23.4% | [2] -47.2% | [3] -4.9% | [4] 15.5% | [5] -9.4% | [6] 2.8%

Cc1ccc(NC(=O)C(=O)C(C(=O)c2ccc3ccccc3c2)C2OC(=O)c3ccccc32)c(C)c1 (stereo not given)
inactive: [1] 45.6% | [2] 26.6% | [3] 32.9% | [4] 11.2% | [5] 34.9% | [6] 62.2%

N#Cc1c2c(c(=O)n3c1[nH]c1ccccc13)CCCC2
inactive: [1] 16.2% | [2] 5.35% | [3] 19.8% | [4] 7.95% | [5] 18.4% | [6] 18.5%

COc1cc(-c2c(C#N)c(OC)[nH]c(=O)c2C#N)cc(OC)c1OC
inactive: [1] 3.85% | [2] 13.3% | [3] 7.55% | [4] 13.4% | [5] 1.85% | [6] -0.45%

O=C(O)/C(=C\c1ccccc1[N+](=O)[O-])c1ccc(Cl)cc1
inactive: [1] -0.2% | [2] -14.1% | [3] -2.3% | [4] -46.8% | [5] -8.95% | [6] -1.8%

N#Cc1sc2c(c1OC(=O)c1ccccc1)c(=O)n(-c1ccccc1)c(=S)n2-c1ccccc1
inactive: [1] -2.65% | [2] 10.8% | [3] 3.45% | [4] -12.4% | [5] -5.95% | [6] 18%

O=c1c2c(oc3cc(OCC4CO4)ccc13)CCC2 (stereo not given)
inactive: [1] -0.4% | [2] -7.7% | [3] -28.2% | [4] -24.9% | [5] -9.05% | [6] -21.4%

CC(C)=CC1C(COCc2cc3c(cc2Br)OCO3)C1(C)C (stereo not given)
inactive: [1] -12.3% | [2] -9.45% | [3] 3% | [4] -34.2% | [5] -7.05% | [6] -3.95%

COc1cc2c3cc1Oc1c(O)c(OC)cc4c1C(Cc1ccc(O)c(c1)Oc1ccc(cc1)CC3N(C)CC2)N(C)CC4 (stereo not given)
inactive: [1] -22.1% | [2] -47.2% | [3] -33.6% | [4] -5.4% | [5] -24.5% | [6] -13%

c1csc(-c2sc(-c3ccsc3)cc2Cc2ccsc2)c1
inactive: [1] -23.1% | [2] -20.1% | [3] -32.9% | [4] -14.4% | [5] -26.6% | [6] -23.3%

O=C(N/N=C\c1ccncc1)Nc1ccc(N=Nc2ccccc2)cc1
inactive: [1] 13.2% | [2] 6.05% | [3] 17.6% | [4] -2.6% | [5] 5.9% | [6] 19.6%
